The text below walks through data of PubChem BioAssay (Tox21).

Inconclusive results are not listed. A number with no mark means an inactive call. Calls of active or inactive are those of the source. Calls follow the shape of the full dose curve.
% is scaled to controls: 0 for no effect and ±100 for the full control effect.

Sequence of 5-hydroxytryptamine receptor 2A (Homo sapiens) (P28223 whole entry, looked up): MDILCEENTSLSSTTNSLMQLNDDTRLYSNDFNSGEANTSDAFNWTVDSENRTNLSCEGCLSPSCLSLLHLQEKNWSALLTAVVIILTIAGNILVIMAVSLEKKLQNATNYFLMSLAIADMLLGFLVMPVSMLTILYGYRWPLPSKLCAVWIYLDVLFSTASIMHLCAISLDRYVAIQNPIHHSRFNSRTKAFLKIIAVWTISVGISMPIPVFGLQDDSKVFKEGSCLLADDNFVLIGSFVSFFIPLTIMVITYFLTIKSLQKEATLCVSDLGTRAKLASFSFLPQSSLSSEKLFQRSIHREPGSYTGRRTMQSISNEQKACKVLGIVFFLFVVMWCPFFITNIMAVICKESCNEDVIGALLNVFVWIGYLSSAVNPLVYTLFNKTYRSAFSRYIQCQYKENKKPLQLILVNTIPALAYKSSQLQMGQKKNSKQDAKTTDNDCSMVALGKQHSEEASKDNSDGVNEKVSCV

The target of this test is 5-hydroxytryptamine receptor 2A (Homo sapiens) (UniProt P28223). As to the kind of experiment: 5-hydroxytryptamine receptor 2A (HTR2A) small molecule antagonists, cell-based qHTS assay (AID 1963586). Also: nearly all actives have a fitted effect of over 45% in size. Particulars: HTR2A-CHO cells, DOI-induced calcium flux, fluorescence; series mostly up to 61.5 µM; activity, negative = inhibition: at the top concentration. An excerpt:
National Center for Advancing Translational Sciences [NCATS]
Division of Preclinical Innovation [DPI]
U.S. Environmental Protection Agency [EPA]
National Institutes of Environmental Health Sciences [NIEHS]
National Toxicology Program [NTP]
U.S. Food and Drug Administration [FDA]
The HTR2A receptor is a subtype of the 5-HT2 receptor that belongs to the serotonin receptor family and is a G protein-coupled receptor (GPCR). The HTR2A-CHO cell line stably expressing human 5-hydroxytryptamine receptor 2A (HTR2A) can be used for screening antagonists of interactions between 5-HT2 and its ligands. The HTR2A-CHO calcium flux assay is a homogeneous fluorescence-based assay for detecting the intracellular calcium level using FDSS kinetic plate reader system.
Tox21 Assay Protocol Summary:
HTR2A-CHO cells were dispensed at 2000 cells/3uL/well in 1536-well black-clear bottom plates using a Multidrop Dispenser. After the assay plates were incubated at a 37 C/5% CO2 incubator for 18 h, 3 uL of Dye Loading Buffer was transferred to the assay plate by a Flying Reagent Dispenser. The assay plates were incubated at 37 C for 1h. For antagonist mode, 23 nL of compounds dissolved in DMSO, positive controls or DMSO only was transferred to the assay plate by a pin tool. After 5 min incubation at room temperature, 1.5 uL of 4-Iodo-2,5-dimethoxy-alpha-methylbenzeneethanamine hydrochloride (DOI) at 4nM was added to each well. The fluorescence intensity in the plates was measured using FDSS 7000EX kinetic plate reader for 3 min at 1 sec intervals.
(In general: Quantitative high-throughput screening tests each substance at several concentrations.)
For the molecule `c1ccc2c(c1)Oc1ccccc1S2`, the Potency entry was “inactive”.

For the molecule `C=CCc1cc(OC)c(O)c(C(=O)NCCO)c1`, the “activity, negative = inhibition” value is 3.28% [at 28.5 µM].

Take `COc1ccccc1N=Nc1c(S(=O)(=O)O)cc2cc(S(=O)(=O)O)cc(NC(C)=O)c2c1O`: the “activity, negative = inhibition” value is -0.0674%.

Consider `O=C1C(O)=C(O)C(=O)C(O)=C1O`, for which the “activity, negative = inhibition” value is 1.59% [at 28.5 µM].

`C[C@@H]1CCC[C@H](C)N1CCCC(O)(c1ccccc1)c1ccccn1` (stereo not given in full): the “activity, negative = inhibition” value is 0.399% [at 28.5 µM].

Turning to `O=C(O)c1cccc(Cl)c1Cl`, the “activity, negative = inhibition” value is -22.6%.

Take `NC(=O)NS(=O)(=O)c1ccc(Cl)cc1`: the “activity, negative = inhibition” value is 0.622% [at 28.5 µM].

Turning to `O=[N+]([O-])c1ccc2c(c1)Cc1ccccc1-2`, the Potency entry was “inactive”.

Take `O=C1OC2(c3cc(Br)c(O)c(Br)c3Oc3c2cc(Br)c(O)c3Br)c2c(Cl)c(Cl)c(Cl)c(Cl)c21`: the Potency result is “inactive”.

`O=S(=O)(O)CCCN1CCOCC1`: the “activity, negative = inhibition” value is 18%.

Turning to `FC(F)(F)C(F)(F)C(F)(F)C(F)(F)C(F)(F)C(F)(F)CCI`, the “activity, negative = inhibition” value is 6.85% [at 28.5 µM].

Consider `OCCN1CCNCC1`, for which the “activity, negative = inhibition” value is -0.129%.

For the molecule `CCC1CCCCC1`, the “activity, negative = inhibition” value is 7.29%.

For the molecule `C=C(C)C(=O)OCCOP(=O)(O)O`, the “activity, negative = inhibition” value was 3.57%.

In the case of `CCOCCOCC`, the “activity, negative = inhibition” value is 6.96%.

On to `CCOc1ccc(Cc2nccc3cc(OCC)c(OCC)cc23)cc1OCC`, for which the “activity, negative = inhibition” value was -25.1% [at 28.5 µM].

Turning to `CCCC/C=C\CCCCCCCCCC=O`, the “activity, negative = inhibition” value was 7.32%.

In the case of `C=C1[C@H]2CC[C@@H]3[C@H]2C(C)(C)CCC[C@]13C`, the “activity, negative = inhibition” value is -5.42%.

Regarding `Cc1sccc1Br`, the “activity, negative = inhibition” value was -12% [at 28.5 µM].

With `O=C(O)C[C@H](NC(=O)OCc1ccccc1)C(=O)O`, the “activity, negative = inhibition” value is 6.42%.

Take `OC1OC[C@@H](O)[C@H](O)[C@H]1O` (stereo not given in full): the “activity, negative = inhibition” value is 0.532%.

`CCCCCCOC(=O)c1ccccc1O`: the “activity, negative = inhibition” value is -1.26%.

On to `O=C(O[C@@H]1Cc2c(O)cc(O)cc2O[C@@H]1c1cc(O)c(O)c(O)c1)c1cc(O)c(O)c(O)c1`, for which the Potency entry is “inactive”.

For `CCCCCCCCCCCCCCC(=O)NC(CO)CCCCCCCCCCCCCC` (stereo not given), the “activity, negative = inhibition” value was 21.5%.

With `O=CC1CC=CCC1` (stereo not given), the “activity, negative = inhibition” value is -28.7%.

Consider `CCOC(=O)O[C@]1(C(=O)OCCl)CC[C@H]2[C@@H]3CCC4=CC(=O)C=C[C@]4(C)[C@H]3[C@@H](O)C[C@@]21C`, for which the “activity, negative = inhibition” value is -7.76% [at 28.5 µM].

`ON(Cc1ccccc1)Cc1ccccc1`: the “activity, negative = inhibition” value was -2.8%.

As to `C[Si](C)(C)Cl`, the “activity, negative = inhibition” value is 1.48%.

In the case of `CCCCOC(=O)C(C)OC(=O)CCC` (stereo not given), the “activity, negative = inhibition” value was -1.51%.

In the case of `CC12CCC(C(=O)C1=O)C2(C)C` (stereo not given), the “activity, negative = inhibition” value is -7.45%.

As to `O=[N+]([O-])c1ccc(/C=C/c2ccc([N+](=O)[O-])cc2S(=O)(=O)O)c(S(=O)(=O)O)c1`, the Potency entry is “inactive”.

Take `CCCCCC1CCCC(=O)O1` (stereo not given): the “activity, negative = inhibition” value was 0.703%.

As for `Cc1ccc(C(=O)O)cc1`, the “activity, negative = inhibition” value was 13.6%.

Regarding `CC(=O)OCCc1ccccc1`, the “activity, negative = inhibition” value is -11.7%.

With `CC1CC(O)CC(C)(C)C1` (stereo not given), the “activity, negative = inhibition” value is 1.72%.

Consider `CN(C)CCCNCCC#N`, for which the “activity, negative = inhibition” value was -2.8%.

`O=C(O)c1cccc(C(F)(F)F)c1`: the “activity, negative = inhibition” value was 45%.

`O=C(O)[C@H](O)[C@@H](O)[C@H](O[C@@H]1O[C@H](CO)[C@H](O)[C@H](O)[C@H]1O)[C@H](O)CO`: the “activity, negative = inhibition” value is 41.5% [at 28.5 µM].

For the molecule `CCOC(=O)CCC(C)=O`, the “activity, negative = inhibition” value was 0.118%.

`CCOC(=O)CN1CCCC1=O`: the “activity, negative = inhibition” value is 76.7% [at 28.5 µM].
